High-throughput results from PubChem.
SW480 rerep – induces DNA re-replication in SW480 colon adenocarcinoma cells; SW480 DNA re-replication, Hoechst DNA content imaging, 48 h; Potency, µM (doses to about 46.1 µM), actives largely listed as activators; hit rate 1.8% among 340,000; further: nearly all actives have a fitted effect of over 55% in size
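Quantitative HTS format with DMSO vehicle controls; 48 hr drug incubation at 37 C, then 40 min Hoechst staining and scanning imager measurement at 405 nm excitation.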
MCF10A rerep – induces DNA re-replication in MCF 10a normal breast cells | MCF 10A DNA re-replication, Hoechst nuclear intensity, 48 h | Potency, µM (series often up to 46.1 µM), hits mostly activators | hit rate 2.9% among 350,000; further: nearly all actives have a fitted effect of over 50% in size
HT1080 IDH1KD tx – HT-1080 IDH1 knockdown cell toxicity (counter line); HT-1080 IDH1 knockdown viability, ATP luminescence, 48 h; Potency, µM (series often up to 46.1 µM), most hits filed as cytotoxic; hit rate 2% among 360,000; AID 686971
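Knockdown cells (IDH1KD HT-1080) received compounds 2 h after plating at 750 cells/well and were kept 48 h at 37 °C in 5% FBS RPMI. A CellTiter-Glo luminescence read gave % activity for curve fitting.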
KB-3-1 cytotox – kills parental KB-3-1 adenocarcinoma cells. AID 1347075. Potency, µM (titrated, usually from 46.1 µM), hits mostly cytotoxic. KB-3-1 viability, CellTiter-Glo ATP luminescence, 72 h. hit rate 1.4% among 400,000; further: nearly all actives have a fitted effect of over 60% in size
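KB-3-1 parental drug-naive adenocarcinoma cells in DMEM/10% FBS, incubated 72 h at 37 C with pin-transferred compounds across a concentration series. Viability by CellTiter-Glo luminescence; concentration-response curves fitted after normalization.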
KB-V1 cytotox – kills drug-selected multidrug resistant KB-V1 cells. Potency, µM (series often up to 46.1 µM), hits mostly cytotoxic. AID 1347076. hit rate 3.4% among 400,000. KB-V1 MDR cells viability, CellTiter-Glo, 72 h; further: nearly all actives have a fitted effect of over 60% in size
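qHTS viability screen in drug-selected KB-V1 MDR cells: 72 h compound treatment at 37 degrees C, ATP luminescence end point.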
HT1080NT lethal – kills 2HG-producing HT-1080-NT fibrosarcoma cells. HT-1080-NT fibrosarcoma viability, CellTiter-Glo ATP luminescence, 48 h. Potency, µM (titrated, usually from 46.1 µM), hits mostly cytotoxic. hit rate 1.6% among 360,000. AID 686970;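 further: NT is the 2HG producing partner of a matched IDH1 knockdown line; nearly all actives have a fitted effect of over 55% in size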
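HT-1080-NT fibrosarcoma cells (2HG-overproducing), 750 cells/well in RPMI with 5% FBS, dosed after 2 h and incubated 48 h at 37C. CellTiter-Glo luminescence normalized to DMSO and no-cell wells; concentration-response curves fitted and classed.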
Of the large screens only hits and unclear results are named; the others gave an inactive call. A selection: hits, their analogues and other compounds. The true share with any hit is near 7.9%. The call rests on the fitted dose curve; in most records, active means well fitted curve in the direction sought with a large enough effect; inconclusive means small, poorly fitted or top-dose-only effect, or another doubt; inactive means no such curve, though single readings can be large; an effect the other way counts as inactive or inconclusive.

O=C(CN1c2cccc3cccc(c23)S1(=O)=O)NCCc1ccccc1	KB-V1 cytotox 21µM
O=C(O)COc1ccccc1C1Nc2ccccc2-c2nnc(SCc3ccc(Cl)cc3)nc2O1 (centres undefined)	none (no result: SW480 rerep, MCF10A rerep, HT1080 IDH1KD tx, HT1080NT lethal)
CCc1nnc(NC(=O)CSc2nccn2Cc2ccccc2)s1	KB-V1 cytotox inconclusive (no result: SW480 rerep, MCF10A rerep, HT1080 IDH1KD tx, HT1080NT lethal)
CCCNS(=O)(=O)c1ccc(CCC(=O)NCc2ccco2)cc1	none
O=C(CSc1nc2ccccc2nc1Cc1ccc(Cl)cc1)NCCc1ccccc1	none (no result: SW480 rerep, MCF10A rerep, HT1080 IDH1KD tx, HT1080NT lethal)
CCOC(=O)c1sc2nc(-c3cccnc3)ccc2c1N	MCF10A rerep inconclusive
Cc1ccnc2nc(C(=O)OCC(=O)N(C)C3CCCCC3)nn12	KB-V1 cytotox inconclusive (no result: SW480 rerep, MCF10A rerep)
Cc1ccccc1CC(=O)NC1CCCCCC1	SW480 rerep 0.92µM
COc1cc(C(CC(=O)Nc2ccc(Br)cn2)N2Cc3ccccc3C2=O)cc(OC)c1OC (centres undefined)	none (no result: SW480 rerep, MCF10A rerep, HT1080 IDH1KD tx, HT1080NT lethal)
COCCNC(=O)/C(C#N)=C/c1ccc(O)cc1	none
Cc1cccc(C)c1-n1nnnc1-c1nc2cc3ccccc3cc2[nH]c1=O	HT1080 IDH1KD tx 0.37µM, KB-3-1 cytotox 1µM, KB-V1 cytotox 6.5µM, HT1080NT lethal 0.65µM (no result: SW480 rerep, MCF10A rerep)
COc1ccc(N(C(=O)c2snc(C(N)=O)c2N)C(C(=O)NC2CCCC2)c2ccc3ncccc3c2)cc1 (centres undefined)	SW480 rerep inconclusive, MCF10A rerep inconclusive
CC(=O)Nc1ccc(C2CC(c3ccc(Cl)cc3)=NN2c2ccccc2)cc1 (centres undefined)	SW480 rerep 1.5µM, HT1080NT lethal inconclusive
CC1CCCN(S(=O)(=O)c2ccc3c(c2)n(C)c(=O)c(=O)n3C)C1 (centres undefined)	none
Cc1ccc(-n2nnc3c(SCC(=O)NCc4ccco4)ncnc32)cc1	MCF10A rerep 23.1µM, HT1080 IDH1KD tx inconclusive, KB-3-1 cytotox inconclusive, KB-V1 cytotox inconclusive, HT1080NT lethal inconclusive
O=C(N/N=C\c1ccccn1)c1ccccc1O	MCF10A rerep inconclusive, HT1080 IDH1KD tx inconclusive
CC1CCCN(S(=O)(=O)c2ccc3c(c2)c(=O)nc2ccc(Cl)cn23)C1 (centres undefined)	SW480 rerep inconclusive, MCF10A rerep 4.6µM
O=C(Nc1ccc2c(c1)CCC2)c1cccc(OC(F)F)c1	none
CCN1CCN(c2ccc(NC(=O)c3ccc([N+](=O)[O-])o3)cc2Cl)CC1	MCF10A rerep 1.3µM, HT1080 IDH1KD tx 13µM, KB-V1 cytotox inconclusive, HT1080NT lethal inconclusive
O=C(CCc1ccc(S(=O)(=O)NCc2ccccc2)cc1)NCc1ccco1	KB-V1 cytotox 20.6µM
O=C(Cc1ccccc1Cl)NO	none (no result: SW480 rerep, MCF10A rerep, KB-3-1 cytotox, KB-V1 cytotox)
O=C(Nc1ccccc1OC(=O)c1ccccc1)c1ccccc1	SW480 rerep inconclusive, MCF10A rerep inconclusive, HT1080 IDH1KD tx 15µM, KB-3-1 cytotox inconclusive, HT1080NT lethal inconclusive
FC(F)(F)c1ccc(N2CCOCC2)c(Nc2nc3ccccc3n3cnnc23)c1	SW480 rerep inconclusive, MCF10A rerep 23µM, HT1080 IDH1KD tx inconclusive, KB-3-1 cytotox inconclusive, KB-V1 cytotox inconclusive, HT1080NT lethal inconclusive
Fc1ccc(C2CC(c3cccs3)=NN2c2ccccc2)cc1 (centres undefined)	SW480 rerep inconclusive, MCF10A rerep 3.5µM, HT1080NT lethal inconclusive
CCSc1nc2c(c(=O)[nH]c(=O)n2C)n1Cc1ccc(Cl)cc1	KB-3-1 cytotox inconclusive, KB-V1 cytotox 7.31µM
NC(=O)COc1ccc(-c2noc(COc3ccc(Cl)cc3)n2)cc1	KB-V1 cytotox inconclusive (no result: SW480 rerep, MCF10A rerep, HT1080 IDH1KD tx, HT1080NT lethal)
Fc1ccccc1CNc1nc(NCC2CC2)nc2ccsc12	HT1080 IDH1KD tx 20.6µM, HT1080NT lethal 23.1µM (no result: SW480 rerep, MCF10A rerep)
Cc1nn(CC(=O)N2c3ccccc3NC(=O)C2(C)C)c(C)c1[N+](=O)[O-]	MCF10A rerep inconclusive
O=C(Cn1cnc2ccccc2c1=O)N1CCN(Cc2ccccc2)CC1	KB-V1 cytotox 23µM
O=C(Nc1ccncc1)c1ccc(Cl)c(S(=O)(=O)N2CCCCC2)c1	MCF10A rerep 13µM, HT1080 IDH1KD tx 8.2µM, KB-3-1 cytotox inconclusive, KB-V1 cytotox inconclusive, HT1080NT lethal inconclusive
